Compounds with a hit are over-represented: about 12% of the library has one in this group of screens.
JMJD2A Tudor inh: blocks the human JMJD2A Tudor domain; AlphaScreen JMJD2A-Tudor / H3K4me3 peptide binding; Potency, µM (titrated, usually from 114 µM), for the others: at the top dose activity change, negative = inhibition, hits mostly inhibitors; 390,000 tested, 4.4% active; AID 504339; also: % is scaled to controls: 0 for no effect and ±100 for the full control effect; nearly all actives have a fitted effect of over 50% in size
Sfp PPTase inh: blocks B. subtilis Sfp PPTase activity; AID 1490; Biochemical Sfp PPTase activity, qHTS; Potency, µM, for inactives: largest response in the series, negative = inhibition, most hits filed as inhibitors; 310,000 tested, 3.5% active;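 also: the enzyme is Sfp with the accession as filed and its product quenches rhodamine fluorescence; 0% = enzyme reaction without inhibitor and -100% = no enzyme wells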
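With Hepes-Na pH 7.6 buffer containing 10 mM MgCl2, Sfp (15 nM) modified BHQ-2-YbbR (12.5 uM) using rhodamine-CoA (5 uM). Two reads 30 minutes apart at 525/598 nm yielded each well's rate.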
HP1b binding inh: HP1-beta chromodomain-methylated histone interaction inhibition | P83916 | Potency, µM (titrated, usually from 114 µM), without a hit: at the highest dose activity change, negative = inhibition, hits mostly inhibitors | AlphaScreen HP1-beta / biotin-H3K9me3 peptide binding | AID 540317 | 390,000 tested, 0.56% active; also: nearly all actives have a fitted effect of over 70% in size
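Compound inhibition of the preformed complex between 50 nM HP1-beta and 50 nM biotinylated H3K9me3 peptide was read by AlphaScreen. Buffer was PBS pH 7.4 with 0.01% Tween-20. Incubations ran 30 min at room temperature, with 10 ug/mL donor/acceptor beads.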
G9a block: G9a (human) methyltransferase inhibition; Q96KQ7; G9a H3K9 monomethylation, AlphaScreen, 2 h; Potency, µM (titrated, usually from 102 µM), for inactives: at the top dose activity, negative = inhibition, actives largely listed as inhibitors; 350,000 tested, 8.8% active; AID 504332; also: % is scaled to controls: 0 for no effect and ±100 for the full control effect; nearly all actives have a fitted effect of over 75% in size
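AlphaScreen detection with an anti-monomethyl H3K9 antibody quantified product after a 2 h room-temperature reaction containing 500 nM biotinylated H3K9 peptide, 20 µM SAM and 20 nM enzyme, which had been preincubated 15 min with compound.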
BAZ2B block: blocks human BAZ2B | Q9UIF8 | AlphaScreen BAZ2B-H3K14Ac peptide displacement | Potency, µM (titrated, usually from 114 µM), inactives show at the top dose activity change, negative = inhibition, hits mostly inhibitors | 360,000 tested, 4.4% active | AID 504333; also: % is scaled to controls: 0 for no effect and ±100 for the full control effect; nearly all actives have a fitted effect of over 60% in size
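AlphaScreen displacement: compounds (up to 110uM) incubated 30 min at room temperature with a preformed 50 nM BAZ2B/50 nM biotinylated H3K14Ac peptide complex in PBS pH 7.4 with Tween-20. Donor and acceptor beads at 10 ug/mL final added, 20 min light-protected before reading.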
TDP1 block: inhibitors of human tyrosyl-DNA phosphodiesterase TDP1 | Q9NUW8 | recombinant TDP1, AlphaScreen DNA substrate cleavage | Potency, µM (highest dose often 130 µM), inactives show at the highest dose activity change, negative = inhibition, most hits filed as inhibitors | 350,000 tested, 0.28% active | AID 485290; also: % is scaled to controls: 0 for no effect and ±100 for the full control effect; nearly all actives have a fitted effect of over 40% in size
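E. coli-derived human Tdp1, 1 nM final. Cpd preinc 15 min RT; substrate 15 nM final, 5 min RT; AS bead mix 10 ug/ml final, 10 min RT. Signal loss = tyrosine-FITC cleavage. No-enzyme wells = max signal.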
Starred values were filed as active, the others as inactive; ? = inconclusive; nt = not tested or not shown; [ ] = remark or other dose. Calls follow the shape of the dose curve; as a rule, active = well fitted curve in the direction sought with a large enough effect; inconclusive = small, poorly fitted or top-dose-only effect, or another doubt; inactive = no such curve, though single readings can be large; an effect the other way counts as inactive or inconclusive. Potency is read from the fitted curve at half-maximal effect.

SMILES | JMJD2A Tudor inh | Sfp PPTase inh | HP1b binding inh | G9a block | BAZ2B block | TDP1 block
O=C(COC(=O)c1ccc(Cl)s1)c1cc2ccccc2o1 | 25% | -10% | 84% | -32%[12.7 µM] | 12% | 4%
c1ccc2c(CSCCc3ccncc3)cccc2c1 | -16% | 50µM* | 25% | -13% | -19%[57.1 µM] | 0%
Cc1oc2c(Cl)c(Cl)c(O)c(CN(C)C)c2c1C(=O)c1ccc(Cl)cc1 | ? | -28% | -5% | ? | 45µM* | nt
Nc1nc(Sc2ccc([N+](=O)[O-])c3nonc23)c2[nH]cnc2n1 | 28µM* | nt | 8.9µM* | nt | nt | nt
CC(=O)OC1OCCOC1NC(=S)Nc1cccc(C(F)(F)F)c1 (centres undefined) | 3% | -23% | 49% | 3% | 3% | 0%
Cc1ccc(CN2CCN(C(=O)c3ccncc3)CC2)cc1 | 7.9µM* | ? | ? | 8.9µM* | 22µM* | -14%
O=C1CCCc2c1cc(C(=O)NC1CCSC1=O)c(=O)n2-c1ccccc1 (centres undefined) | -5% | 50µM* | 18% | ? | -4% | 0%
CN1CCN(c2ccc(NC(=O)c3ccc4ccccc4c3)cc2)CC1 | -22% | -15% | 9%[57 µM] | 8% | ? | 3%
CCCN(N=Nc1cccc([N+](=O)[O-])c1)c1cccc([N+](=O)[O-])c1 | ? | 5% | -25% | 32µM* | ? | 5%
CCOc1nc(NC2CCCC2)nc(N2CCC(C)CC2)n1 | 5% | 10% | 19% | 18% | -28% | nt
CCc1ccc(OCCOCC(O)CNC2CCCC2)cc1 (centres undefined) | -1% | 5% | 17% | 7% | 1% | 3%
CN(Cc1ccccc1)C(=O)c1[nH]cnc1C(=O)NC1CCN(C(=O)OC(C)(C)C)CC1 | -19% | nt | 41% | nt | nt | 3%
Cc1c(S(=O)(=O)NC2CCCCC2)c(=O)n(C)c(=O)n1C | -10% | nt | 12% | 7% | 0% | nt
COc1cc(NC(=S)Nc2ccc(OC(F)F)cc2)cc(OC)c1 | -19% | 9% | 14% | ? | -14% | 6%
N#CC1(NC(=O)CSc2n[nH]c(-c3ccccc3)n2)CCCCC1 | -10% | nt | 32% | 8.9µM* | -3% | 0%
Cn1c(=O)c2ncn(CC(=O)NCCOc3ccc(C(C)(C)C)cc3)c2n(C)c1=O | -2% | -9% | 5% | 40µM* | 0% | -2%
CN(C)c1ccc(/C=C/C(=O)c2cc(Cl)ccc2O)cc1 | 13µM* | -11% | ? | 4µM* | 6.3µM* | 11%
N#Cc1ccc(C(=O)NC23CC4CC(CC(C4)C2)C3)cc1 | -9% | 6% | 19% | -3% | -7% | nt
Cc1cc(C)nc(NS(=O)(=O)c2ccc(NS(=O)(=O)c3ccsc3)cc2)n1 | -17% | -22% | 36% | nt | 5% | nt
COc1ccc(-c2cc(=O)oc3c(C)c(OC(C)C(=O)Nc4ccc(CN5CCOCC5)cc4)ccc23)cc1 (centres undefined) | -29% | -3% | 4% | 4%[0.0925 µM] | ? | 6%
COc1ccccc1CN1CC2(CCN(C(=O)c3cccc(F)c3)CC2)C1 | nt | 9% | nt | 0%[12.7 µM] | nt | nt
CC(=O)OCC(=O)[C@@]12OC(C)(C)O[C@@H]1C[C@H]1[C@H]3C[C@H](F)C4=CC(=O)C=C[C@@]4(C)[C@]3(F)[C@H](O)C[C@@]12C | nt | 46% | nt | 14%[21.5 µM] | nt | 5%[56.1 µM]
CC1(C)C=Cc2cc3ccc(=O)oc3cc2O1 | -10% | 16% | 41% | -39%[2.33 µM] | 6% | -10%[56.1 µM]
CCC(C(=O)Nc1ccc2[nH]ncc2c1)c1ccccc1 (centres undefined) | -2% | 12% | 23% | -19% | -24% | nt
COc1cc(NC(=O)Nc2cccc(Cl)c2)c(OC)cc1NC(=O)CN1CCCCC1 | 45µM* | 4% | ? | 13µM* | 40µM* | 10%
CN1C(=O)C(Cl)(Cl)C(=O)c2ccccc21 | 28µM* | 2.5µM* | -14% | 1µM* | 40µM* | -3%
CN(C)CCCN(C(=O)c1ccc(Cl)s1)c1nc2cc3c(cc2s1)OCO3 | -20% | -1% | 13% | ? | ? | 5%

Compound activity deposited in PubChem by National Center for Advancing Translational Sciences (NCATS).
